# Data as given in paper PMC7862700, “An all-to-all approach to the identification of sequence-specific readers for epigenetic DNA modifications on cytosine”.
# Experiments:
# Assay in all cases: DAPPL (digital affinity profiling via proximity ligation, sequencing); 10 mM Tris-HCl pH 7.5, 50 mM NaCl, 1 mM DTT, 4% glycerol, room temperature, 30 min; GST-TFs on glutathione beads, 16-mer random dsDNA library, 0.1% formaldehyde crosslink after washing; high values mean tight binding
# FLI1 = molecular target: T1, FLI1 (Homo sapiens, UniProt Q01543 1-452); details: protein: recombinant; tags: N-terminal GST; dsDNA, one strand shown
# T1 sequence: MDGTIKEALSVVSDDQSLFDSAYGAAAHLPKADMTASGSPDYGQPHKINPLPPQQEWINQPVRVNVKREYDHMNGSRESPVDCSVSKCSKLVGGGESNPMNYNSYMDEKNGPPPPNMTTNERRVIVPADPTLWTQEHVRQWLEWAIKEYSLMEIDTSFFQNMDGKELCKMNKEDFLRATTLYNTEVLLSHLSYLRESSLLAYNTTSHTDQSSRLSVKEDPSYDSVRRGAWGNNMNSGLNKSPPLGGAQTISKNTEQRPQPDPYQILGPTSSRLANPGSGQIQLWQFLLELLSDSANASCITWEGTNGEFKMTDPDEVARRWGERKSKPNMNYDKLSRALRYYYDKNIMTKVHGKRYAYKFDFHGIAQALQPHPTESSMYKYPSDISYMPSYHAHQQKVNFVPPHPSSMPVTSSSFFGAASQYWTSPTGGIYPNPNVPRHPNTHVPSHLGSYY
# How it was run: (§1)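 In yeast, human transcription factors were expressed with a GST fusion, then pulled down on glutathione beads and given DNA barcodes. Pooled with a tag-only sample, they were exposed to 200 nmole of a 16-mer random double-stranded DNA library (Tris/NaCl/DTT/glycerol buffer, room temperature, 30 min), washed, crosslinked with 0.1% formaldehyde, proximity-ligated using BsaI/T4 ligase for 1 h at 37 °C, PCR-amplified and read on an Illumina NextSeq500. Each hexamer's frequency of reads for a factor, divided by the matching frequency for the tag-only sample, gives the binding signal.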
# ELK1 = molecular target: T2, ELK1 (Homo sapiens, UniProt P19419 1-428); details: protein: recombinant; tags: N-terminal GST; dsDNA, one strand shown
# T2 sequence: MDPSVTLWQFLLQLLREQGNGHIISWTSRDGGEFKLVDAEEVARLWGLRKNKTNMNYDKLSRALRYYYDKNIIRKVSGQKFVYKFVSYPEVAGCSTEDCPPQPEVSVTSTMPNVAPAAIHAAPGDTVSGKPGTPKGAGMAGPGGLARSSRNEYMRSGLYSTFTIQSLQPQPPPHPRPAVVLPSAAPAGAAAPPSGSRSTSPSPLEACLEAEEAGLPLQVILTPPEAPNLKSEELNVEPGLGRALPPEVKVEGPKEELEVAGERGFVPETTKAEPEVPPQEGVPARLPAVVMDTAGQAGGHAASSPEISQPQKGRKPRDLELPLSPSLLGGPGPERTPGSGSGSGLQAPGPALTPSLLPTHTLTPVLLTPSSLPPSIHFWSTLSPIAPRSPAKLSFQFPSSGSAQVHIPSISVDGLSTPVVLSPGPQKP
# How it was run: as §1
# GABPA = molecular target: T3, GABPA (Homo sapiens, UniProt Q06546 1-454); details: protein: recombinant; tags: N-terminal GST; dsDNA, one strand shown
# T3 sequence: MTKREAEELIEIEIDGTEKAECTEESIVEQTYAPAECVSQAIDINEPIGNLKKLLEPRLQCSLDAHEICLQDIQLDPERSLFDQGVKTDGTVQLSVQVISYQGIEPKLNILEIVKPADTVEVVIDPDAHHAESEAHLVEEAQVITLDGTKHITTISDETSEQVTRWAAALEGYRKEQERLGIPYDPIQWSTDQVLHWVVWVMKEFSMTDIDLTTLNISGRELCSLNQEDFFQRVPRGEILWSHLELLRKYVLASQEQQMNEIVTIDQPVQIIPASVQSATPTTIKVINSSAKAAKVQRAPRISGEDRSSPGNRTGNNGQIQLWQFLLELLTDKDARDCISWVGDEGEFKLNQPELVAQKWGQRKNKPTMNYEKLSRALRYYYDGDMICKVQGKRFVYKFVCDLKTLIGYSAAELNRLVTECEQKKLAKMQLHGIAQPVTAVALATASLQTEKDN
# How it was run: as §1
# ERG = molecular target: T4, ERG (Homo sapiens, UniProt P11308 1-479); details: protein: recombinant; tags: N-terminal GST; dsDNA, one strand shown
# T4 sequence: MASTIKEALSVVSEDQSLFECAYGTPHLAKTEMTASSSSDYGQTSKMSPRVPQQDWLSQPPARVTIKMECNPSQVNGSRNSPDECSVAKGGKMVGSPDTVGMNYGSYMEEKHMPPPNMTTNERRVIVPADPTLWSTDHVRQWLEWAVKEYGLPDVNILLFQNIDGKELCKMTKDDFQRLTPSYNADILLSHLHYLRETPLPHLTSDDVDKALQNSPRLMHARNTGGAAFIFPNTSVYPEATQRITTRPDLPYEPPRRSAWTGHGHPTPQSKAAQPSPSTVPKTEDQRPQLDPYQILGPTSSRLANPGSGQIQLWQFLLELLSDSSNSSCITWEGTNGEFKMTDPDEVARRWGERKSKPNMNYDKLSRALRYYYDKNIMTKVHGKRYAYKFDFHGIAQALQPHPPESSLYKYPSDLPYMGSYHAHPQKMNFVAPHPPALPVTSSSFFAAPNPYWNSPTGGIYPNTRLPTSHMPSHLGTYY
# How it was run: as §1
# ELF1 = ELF1 (Homo sapiens, UniProt P32519 1-619); details: protein: recombinant; tags: N-terminal GST; dsDNA, one strand shown
# Chain of ELF1 (P32519 whole entry): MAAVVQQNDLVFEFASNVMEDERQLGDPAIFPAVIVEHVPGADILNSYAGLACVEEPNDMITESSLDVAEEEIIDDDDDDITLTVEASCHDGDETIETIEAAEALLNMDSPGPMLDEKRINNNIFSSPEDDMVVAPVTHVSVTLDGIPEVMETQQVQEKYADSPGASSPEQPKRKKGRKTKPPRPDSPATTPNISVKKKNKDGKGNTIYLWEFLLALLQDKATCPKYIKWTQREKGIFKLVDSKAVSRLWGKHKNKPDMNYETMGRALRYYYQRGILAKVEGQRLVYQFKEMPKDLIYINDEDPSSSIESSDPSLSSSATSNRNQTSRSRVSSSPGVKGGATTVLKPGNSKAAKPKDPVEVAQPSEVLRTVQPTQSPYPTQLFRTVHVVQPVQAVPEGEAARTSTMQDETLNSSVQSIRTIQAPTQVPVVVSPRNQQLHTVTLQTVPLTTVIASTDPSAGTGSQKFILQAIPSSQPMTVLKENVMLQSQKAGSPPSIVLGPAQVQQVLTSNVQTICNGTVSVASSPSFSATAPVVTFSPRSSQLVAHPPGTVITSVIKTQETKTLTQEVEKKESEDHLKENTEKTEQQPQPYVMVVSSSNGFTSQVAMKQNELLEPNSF
# How it was run: as §1
# EHF = molecular target: T5, EHF (Homo sapiens, UniProt Q9NZC4 1-300); details: protein: recombinant; tags: N-terminal GST; dsDNA, one strand shown
# T5 sequence: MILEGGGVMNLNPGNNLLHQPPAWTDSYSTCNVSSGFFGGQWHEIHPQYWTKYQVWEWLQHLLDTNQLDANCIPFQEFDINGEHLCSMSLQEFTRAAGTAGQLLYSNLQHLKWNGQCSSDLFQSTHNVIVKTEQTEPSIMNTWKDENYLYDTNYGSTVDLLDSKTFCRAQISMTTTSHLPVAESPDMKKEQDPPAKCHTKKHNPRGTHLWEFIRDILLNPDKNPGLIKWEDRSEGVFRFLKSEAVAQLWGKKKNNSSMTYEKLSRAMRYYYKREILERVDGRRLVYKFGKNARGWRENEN
# How it was run: as §1
# SPI1 = SPI1 (Homo sapiens, UniProt P17947 1-270); details: protein: recombinant; tags: N-terminal GST; dsDNA, one strand shown
# How it was run: as §1
# SPIB = SPIB (Homo sapiens, UniProt Q01892 1-262); details: protein: recombinant; tags: N-terminal GST; dsDNA, one strand shown
# Chain of SPIB (Q01892 whole entry): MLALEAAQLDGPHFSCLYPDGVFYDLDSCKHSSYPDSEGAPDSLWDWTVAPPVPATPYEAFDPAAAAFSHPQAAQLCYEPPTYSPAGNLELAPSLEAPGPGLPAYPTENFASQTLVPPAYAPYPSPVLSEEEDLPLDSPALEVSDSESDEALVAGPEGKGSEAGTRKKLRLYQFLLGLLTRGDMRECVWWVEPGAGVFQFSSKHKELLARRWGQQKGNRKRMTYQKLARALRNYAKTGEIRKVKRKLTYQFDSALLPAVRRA
# How it was run: as §1
# ELK3 = molecular target: T6, ELK3 (Homo sapiens, UniProt P41970 1-407); details: protein: recombinant; tags: N-terminal GST; dsDNA, one strand shown
# T6 sequence: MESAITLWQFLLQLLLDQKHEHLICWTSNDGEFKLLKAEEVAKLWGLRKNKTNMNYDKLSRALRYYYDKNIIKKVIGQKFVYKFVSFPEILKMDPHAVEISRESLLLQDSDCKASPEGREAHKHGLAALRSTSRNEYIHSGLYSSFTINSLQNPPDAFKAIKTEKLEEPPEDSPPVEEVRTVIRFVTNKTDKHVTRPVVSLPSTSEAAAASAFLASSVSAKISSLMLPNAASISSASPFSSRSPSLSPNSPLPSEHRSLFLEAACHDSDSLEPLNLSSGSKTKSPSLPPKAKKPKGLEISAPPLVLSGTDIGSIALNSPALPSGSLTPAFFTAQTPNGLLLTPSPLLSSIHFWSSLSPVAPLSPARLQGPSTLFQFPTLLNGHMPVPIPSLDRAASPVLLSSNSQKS
# How it was run: as §1
# FEV = molecular target: T7, FEV (Homo sapiens, UniProt Q99581 1-238); details: protein: recombinant; tags: N-terminal GST; dsDNA, one strand shown
# T7 sequence: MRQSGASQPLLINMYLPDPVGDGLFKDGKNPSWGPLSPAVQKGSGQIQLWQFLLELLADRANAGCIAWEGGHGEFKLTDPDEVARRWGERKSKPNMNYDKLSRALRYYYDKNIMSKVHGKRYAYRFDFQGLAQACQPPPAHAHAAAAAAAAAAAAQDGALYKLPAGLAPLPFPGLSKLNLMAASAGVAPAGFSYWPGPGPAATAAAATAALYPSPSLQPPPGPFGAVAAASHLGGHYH
# How it was run: as §1
# ETV5 = ETV5 (Homo sapiens, UniProt P41161 1-510); details: protein: recombinant; tags: N-terminal GST; dsDNA, one strand shown
# Chain of ETV5 (P41161 whole entry): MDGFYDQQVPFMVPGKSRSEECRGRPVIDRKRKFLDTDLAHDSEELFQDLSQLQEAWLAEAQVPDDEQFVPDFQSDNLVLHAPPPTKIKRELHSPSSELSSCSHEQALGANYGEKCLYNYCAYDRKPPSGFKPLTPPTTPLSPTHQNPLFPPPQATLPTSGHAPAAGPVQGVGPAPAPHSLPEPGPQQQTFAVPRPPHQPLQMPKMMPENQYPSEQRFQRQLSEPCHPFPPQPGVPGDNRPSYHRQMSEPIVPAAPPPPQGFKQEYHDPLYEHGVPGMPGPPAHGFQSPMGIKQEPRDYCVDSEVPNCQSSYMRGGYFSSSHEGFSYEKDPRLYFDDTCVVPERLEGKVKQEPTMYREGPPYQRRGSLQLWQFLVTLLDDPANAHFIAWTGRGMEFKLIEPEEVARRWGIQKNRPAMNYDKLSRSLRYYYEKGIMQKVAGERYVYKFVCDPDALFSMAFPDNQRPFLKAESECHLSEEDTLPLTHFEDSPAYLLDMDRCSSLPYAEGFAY
# How it was run: as §1
# HSF1 = HSF1 (Homo sapiens, UniProt Q00613 1-529); details: protein: recombinant; tags: N-terminal GST; chain copies: 3; dsDNA, one strand shown
# Chain of HSF1 (Q00613 whole entry): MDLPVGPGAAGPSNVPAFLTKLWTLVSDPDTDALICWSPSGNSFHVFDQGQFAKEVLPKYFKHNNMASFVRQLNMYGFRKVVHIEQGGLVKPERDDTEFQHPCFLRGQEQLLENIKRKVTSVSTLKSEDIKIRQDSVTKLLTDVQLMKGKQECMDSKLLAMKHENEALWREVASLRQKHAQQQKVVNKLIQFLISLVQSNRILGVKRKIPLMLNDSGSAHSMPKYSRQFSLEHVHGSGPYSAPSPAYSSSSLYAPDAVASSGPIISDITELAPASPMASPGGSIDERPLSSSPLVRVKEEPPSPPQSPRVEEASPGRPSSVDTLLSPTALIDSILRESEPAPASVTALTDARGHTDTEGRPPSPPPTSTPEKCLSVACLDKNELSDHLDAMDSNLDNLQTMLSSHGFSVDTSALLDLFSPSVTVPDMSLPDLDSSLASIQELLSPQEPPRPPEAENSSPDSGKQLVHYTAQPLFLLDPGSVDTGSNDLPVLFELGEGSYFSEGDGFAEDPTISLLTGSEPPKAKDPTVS
# How it was run: as §1
# SPIC = molecular target: T8, SPIC (Homo sapiens, UniProt Q8N5J4 1-248); details: protein: recombinant; tags: N-terminal GST; dsDNA, one strand shown
# T8 sequence: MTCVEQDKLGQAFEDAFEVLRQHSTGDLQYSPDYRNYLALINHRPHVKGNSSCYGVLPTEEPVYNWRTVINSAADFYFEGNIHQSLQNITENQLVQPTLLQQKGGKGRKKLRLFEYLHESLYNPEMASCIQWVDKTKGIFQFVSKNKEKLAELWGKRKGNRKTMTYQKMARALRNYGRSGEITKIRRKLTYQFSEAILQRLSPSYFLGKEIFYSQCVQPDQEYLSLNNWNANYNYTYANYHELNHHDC
# How it was run: as §1
# ELF4 = ELF4 (Homo sapiens, UniProt Q99607 1-663); details: protein: recombinant; tags: N-terminal GST; dsDNA, one strand shown
# Chain of ELF4 (Q99607 whole entry): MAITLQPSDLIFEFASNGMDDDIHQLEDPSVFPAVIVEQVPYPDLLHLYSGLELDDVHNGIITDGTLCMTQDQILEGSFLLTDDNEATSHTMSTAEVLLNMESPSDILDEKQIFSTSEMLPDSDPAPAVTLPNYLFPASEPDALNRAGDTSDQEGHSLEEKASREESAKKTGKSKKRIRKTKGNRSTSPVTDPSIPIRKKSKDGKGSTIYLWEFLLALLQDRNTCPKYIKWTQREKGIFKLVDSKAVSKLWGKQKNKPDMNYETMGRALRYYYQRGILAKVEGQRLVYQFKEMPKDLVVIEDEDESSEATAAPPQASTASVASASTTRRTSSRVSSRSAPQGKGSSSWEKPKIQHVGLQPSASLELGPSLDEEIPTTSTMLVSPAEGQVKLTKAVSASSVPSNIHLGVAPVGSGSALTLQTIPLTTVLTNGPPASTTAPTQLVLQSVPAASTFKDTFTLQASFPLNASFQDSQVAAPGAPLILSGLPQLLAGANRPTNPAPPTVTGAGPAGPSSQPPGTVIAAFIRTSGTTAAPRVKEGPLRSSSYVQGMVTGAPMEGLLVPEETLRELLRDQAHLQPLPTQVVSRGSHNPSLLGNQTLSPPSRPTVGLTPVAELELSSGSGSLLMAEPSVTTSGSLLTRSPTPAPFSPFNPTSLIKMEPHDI
# How it was run: as §1
# ELK4 = molecular target: T9, ELK4 (Homo sapiens, UniProt P28324-2 1-405); details: protein: recombinant; tags: N-terminal GST; dsDNA, one strand shown
# T9 sequence: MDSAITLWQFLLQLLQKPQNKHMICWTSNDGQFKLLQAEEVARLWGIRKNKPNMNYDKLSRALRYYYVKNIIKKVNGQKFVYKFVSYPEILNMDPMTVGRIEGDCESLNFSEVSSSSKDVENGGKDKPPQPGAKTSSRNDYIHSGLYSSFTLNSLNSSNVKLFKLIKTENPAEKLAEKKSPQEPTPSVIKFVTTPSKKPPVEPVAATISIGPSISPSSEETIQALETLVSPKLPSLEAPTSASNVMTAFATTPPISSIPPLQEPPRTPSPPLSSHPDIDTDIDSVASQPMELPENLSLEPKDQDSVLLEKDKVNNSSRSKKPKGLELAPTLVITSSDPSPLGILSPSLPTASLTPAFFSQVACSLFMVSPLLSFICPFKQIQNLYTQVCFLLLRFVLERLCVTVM
# How it was run: as §1
# ETV2 = molecular target: T10, ETV2 (Homo sapiens, UniProt O00321 1-342); details: protein: recombinant; tags: N-terminal GST; dsDNA, one strand shown
# T10 sequence: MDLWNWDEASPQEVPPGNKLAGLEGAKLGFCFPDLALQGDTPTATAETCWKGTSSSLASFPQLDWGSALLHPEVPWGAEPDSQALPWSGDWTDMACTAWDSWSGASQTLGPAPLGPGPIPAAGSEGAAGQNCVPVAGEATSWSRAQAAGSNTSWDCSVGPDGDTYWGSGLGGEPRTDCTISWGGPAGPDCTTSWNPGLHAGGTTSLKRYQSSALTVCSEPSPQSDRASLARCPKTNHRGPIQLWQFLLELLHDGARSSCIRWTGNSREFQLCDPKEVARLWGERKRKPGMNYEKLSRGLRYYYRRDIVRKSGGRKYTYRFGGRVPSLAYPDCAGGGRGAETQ
# How it was run: as §1
# ELF3 = molecular target: T11, ELF3 (Homo sapiens, UniProt P78545 1-371); details: protein: recombinant; tags: N-terminal GST; dsDNA, one strand shown
# T11 sequence: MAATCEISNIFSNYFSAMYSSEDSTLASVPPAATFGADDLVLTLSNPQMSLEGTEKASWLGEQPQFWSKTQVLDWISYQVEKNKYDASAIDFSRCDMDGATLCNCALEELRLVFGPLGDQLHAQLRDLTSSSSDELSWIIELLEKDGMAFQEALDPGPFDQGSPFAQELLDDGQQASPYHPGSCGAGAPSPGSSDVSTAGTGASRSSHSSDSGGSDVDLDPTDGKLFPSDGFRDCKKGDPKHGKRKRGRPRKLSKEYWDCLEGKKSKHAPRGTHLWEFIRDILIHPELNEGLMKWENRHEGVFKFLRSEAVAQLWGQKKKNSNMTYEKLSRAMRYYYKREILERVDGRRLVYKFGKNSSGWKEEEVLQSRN
# How it was run: as §1
# ETV1 = ETV1 (Homo sapiens, UniProt P50549 1-477); details: protein: recombinant; tags: N-terminal GST; dsDNA, one strand shown
# Chain of ETV1 (P50549 whole entry): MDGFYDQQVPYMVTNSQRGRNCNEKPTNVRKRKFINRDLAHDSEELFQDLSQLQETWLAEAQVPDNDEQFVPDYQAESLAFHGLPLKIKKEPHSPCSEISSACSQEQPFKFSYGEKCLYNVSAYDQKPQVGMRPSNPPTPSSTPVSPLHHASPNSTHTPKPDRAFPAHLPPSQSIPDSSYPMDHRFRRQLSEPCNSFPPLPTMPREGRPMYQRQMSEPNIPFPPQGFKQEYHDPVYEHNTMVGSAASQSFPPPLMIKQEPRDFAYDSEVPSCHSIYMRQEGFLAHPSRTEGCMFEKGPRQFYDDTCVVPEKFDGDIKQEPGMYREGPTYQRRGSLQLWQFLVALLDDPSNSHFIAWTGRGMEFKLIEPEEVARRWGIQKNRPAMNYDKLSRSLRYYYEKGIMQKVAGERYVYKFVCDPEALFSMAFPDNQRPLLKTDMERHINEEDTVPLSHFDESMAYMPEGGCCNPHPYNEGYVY
# How it was run: as §1
sequence,measurement,setting,value
TTCCGT,binding signal,FLI1,"1.79 fold enrichment (6-mer frequency, TF over GST control)"
same,binding signal,ELK1,"2.11 fold enrichment (6-mer frequency, TF over GST control)"
same,binding signal,GABPA,"1.76 fold enrichment (6-mer frequency, TF over GST control)"
same,binding signal,ERG,"2.13 fold enrichment (6-mer frequency, TF over GST control)"
same,binding signal,ELF1,"1.74 fold enrichment (6-mer frequency, TF over GST control)"
same,binding signal,EHF,"2 fold enrichment (6-mer frequency, TF over GST control)"
same,binding signal,SPI1,"2.14 fold enrichment (6-mer frequency, TF over GST control)"
same,binding signal,SPIB,"2.07 fold enrichment (6-mer frequency, TF over GST control)"
same,binding signal,ELK3,"1.86 fold enrichment (6-mer frequency, TF over GST control)"
same,binding signal,FEV,"1.86 fold enrichment (6-mer frequency, TF over GST control)"
same,binding signal,ETV5,"1.99 fold enrichment (6-mer frequency, TF over GST control)"
same,binding signal,HSF1,"1.02 fold enrichment (6-mer frequency, TF over GST control)"
same,binding signal,SPIC,"2.02 fold enrichment (6-mer frequency, TF over GST control)"
same,binding signal,ELF4,"1.67 fold enrichment (6-mer frequency, TF over GST control)"
same,binding signal,ELK4,"1.89 fold enrichment (6-mer frequency, TF over GST control)"
same,binding signal,ETV2,"1.88 fold enrichment (6-mer frequency, TF over GST control)"
same,binding signal,ELF3,"1.74 fold enrichment (6-mer frequency, TF over GST control)"
same,binding signal,ETV1,"1.82 fold enrichment (6-mer frequency, TF over GST control)"
